# In PubChem BioAssay (NCI):
# This is part of a sample that, as a whole, favours compounds with a hit. Of some 83,000 tested, about 20% had one in any assay.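 Note: values are percent growth. 100 is the growth of untreated cells, values between 100 and 0 indicate rising inhibition; between -100 and 0 indicates cell death.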 The source made the active and inactive calls. How the source made its calls: active means growth percent below 10; inactive means the rest.
# System: NCI-H460 lung
# Experiment: NCI-60 one-dose screen, 48 h (100 = growth as untreated, 0 = no growth, -100 = all killed)
# Settings: 10 µM unless noted
row,Compound,growth
1,O=[N+]([O-])c1cc(/C=N/Nc2nc(N/N=C/c3ccc(Cl)c([N+](=O)[O-])c3)nc(N3CCCCC3)n2)ccc1Cl,98.7% (inactive)
2,C#Cc1nc(C(C)=O)cs1,106% (inactive)
3,O=C1[C@H]2Cc3c([nH]c4ccccc34)[C@@H](c3c(Cl)cccc3Cl)N2C(=O)CN1C1CCN(CC2CCCCC2)CC1,63.6% (inactive)
4,O=C1Nc2ccccc2/C1=C/c1ccc(COCC2CO2)n1-c1ccc(O)cc1 (centres undefined),113% (inactive)
5,CCOc1ccc(NC2=C(Cl)C(=O)c3nc(C)ccc3C2=O)cc1,13.4% (inactive)
6,O=S(=O)(NCCCNc1nccc(-c2[nH]c(-c3ccccc3)nc2-c2ccc(Cl)c(O)c2)n1)c1cccc(F)c1,55.2% (inactive)
7,CN1CCN(Cc2ccc(NC(=O)c3cncc(C#Cc4cnc5ccc(OCC6(C)COC6)nn45)c3)cc2C(F)(F)F)CC1,-77.5% (active)
8,COc1cc2c(cc1OC)C(Sc1ccc(F)cc1)c1c(nc(N)c(C#N)c1N)O2 (centres undefined),-60.7% (active)
9,Cc1nc(-c2ccccc2O)ccc1C(=O)N=Nc1c(O)[nH]c2ccc(Br)cc12,99.8% (inactive)
10,COc1cc(-c2nnc(SCc3ccc(O)c4ncccc34)n2-c2ccccc2)cc(OC)c1OC,-29.8% (active)
11,NS(=O)(=O)c1ccc(-n2cc(CN3CCCCC3)nn2)cc1,105% (inactive)
12,COc1cc(/C=C2\C(=O)Nc3ccccc32)ccc1OCc1ccc(Cl)cc1,41.1% (inactive)
13,Cc1ccc(-c2nnc(SCc3ccc(O)c4ncccc34)o2)cc1,2.77% (active)
14,COc1ccccc1NCc1cccn1Cc1ccc(F)cc1,103% (inactive)
15,CCN1CCN(Cc2ccc(C(=O)Nc3ccc(C)c(Oc4ccc(-c5[nH]nc6ncnc(N)c56)cc4)c3)cc2C(F)(F)F)CC1,106% (inactive)
16,CCOC(=O)c1c(NC(=O)c2ccccc2C(F)(F)F)sc2c1CCC(=O)C2,33.3% (inactive)
17,CN1CCN(c2ccc(/C=N/n3cnc4oc(-c5ccccc5)cc4c3=N)cc2)CC1,99.6% (inactive)

row,Compound,growth
1,Cn1ccnc1C(=O)/C=C/c1ccc(CNC(=O)c2ccc(S(F)(F)(F)(F)F)cc2)cc1,-18.1% (active)
2,COc1ccc(NC2=C(Cl)C(=O)c3nc(C)ccc3C2=O)cc1OC,100% (inactive)
3,CCc1nn2c(C)cc(C)nc2c1Cc1ccc(/C=C/CN2CCN(CCOCCOCCN3CCN(C/C=C/c4ccc(Cc5c(CC)nn6c(C)cc(C)nc56)cc4)CC3)CC2)cc1,-63.8% (active)
4,COc1c(N2CC3CCCNC3C2)c(F)cc2c(=O)c(C(=O)N/N=C/c3c[nH]c4ccccc34)cn(C3CC3)c12 (centres undefined),107% (inactive)
5,CC(=O)c1nnn(-c2c(C(=O)n3nc(C)cc3C)sc(=S)n2-c2ccccc2)c1C,113% (inactive)
6,CCCCc1nc(/C=N/Nc2nc(Nc3ccccc3)nc(Nc3ccc(S(N)(=O)=O)cc3)n2)c(Cl)[nH]1,100% (inactive)
7,O=C(CNc1nc(-c2cccc([N+](=O)[O-])c2)cs1)Nc1cccc(Cl)c1,113% (inactive)
8,O=C(CSc1nnc(-c2ccc(Cl)cc2)n1-c1ccccc1)Nc1ccc(Br)cc1,5.77% (active)
9,Cn1ccnc1C(=O)/C=C/c1ccc(NC(=O)c2c(F)c(F)c(F)c(F)c2F)cc1,105% (inactive)
10,CNC(=O)c1cc(N2CCc3cc(NC(=O)Nc4ccc(Cl)c(C(F)(F)F)c4)ccc32)ccn1,38% (inactive)
11,COc1c(N2CC3CCCNC3C2)c(F)cc2c(=O)c(C(=O)N/N=C/c3ccccc3)cn(C3CC3)c12 (centres undefined),98.7% (inactive)
12,C[C@H](CCC(=O)NCc1ccc(C(=O)Nc2ccccc2N)cc1)[C@H]1CC[C@H]2[C@@H]3[C@@H](O)C[C@@H]4C[C@H](O)CC[C@]4(C)[C@H]3CC[C@]12C,60.8% (inactive)
13,COc1c(N2CC3CCCNC3C2)c(F)cc2c(=O)c(C(=O)N/N=C/c3ccc4c(c3)OCO4)cn(C3CC3)c12 (centres undefined),79.2% (inactive)
14,O=S(=O)(NCCCNc1nccc(-n2cnc3ccccc32)n1)c1ccc(C(F)(F)F)cc1,89.8% (inactive)
15,C=CCn1c(SCC(=O)Nc2ccc(C(=O)/C=C/c3cc(OC)c(OC)c(OC)c3)cc2)nnc1-c1c[nH]c2ccccc12,3.42% (active)
16,Brc1ccccc1/C=N/Nc1nc(N/N=C/c2ccccc2Br)nc(N2CCOCC2)n1,103% (inactive)
17,COc1ccc(-c2cc(-c3ccc(Cl)cc3)c(C#N)c(=O)n2Cc2ccc(C(=O)O)cc2)cc1,92.4% (inactive)
